According to the supplement of paper PMC10681739:

Legend:
ETS1 [1] = biological target: T1, ETS1 (UniProt P14921); test: ETS1 binding intensity (PBM fluorescence), ETS1 alone (arbitrary fluorescence units); higher = stronger binding; conditions: ETS1 concentration 1 nM; RUNX1 concentration 0 nM
T1 sequence: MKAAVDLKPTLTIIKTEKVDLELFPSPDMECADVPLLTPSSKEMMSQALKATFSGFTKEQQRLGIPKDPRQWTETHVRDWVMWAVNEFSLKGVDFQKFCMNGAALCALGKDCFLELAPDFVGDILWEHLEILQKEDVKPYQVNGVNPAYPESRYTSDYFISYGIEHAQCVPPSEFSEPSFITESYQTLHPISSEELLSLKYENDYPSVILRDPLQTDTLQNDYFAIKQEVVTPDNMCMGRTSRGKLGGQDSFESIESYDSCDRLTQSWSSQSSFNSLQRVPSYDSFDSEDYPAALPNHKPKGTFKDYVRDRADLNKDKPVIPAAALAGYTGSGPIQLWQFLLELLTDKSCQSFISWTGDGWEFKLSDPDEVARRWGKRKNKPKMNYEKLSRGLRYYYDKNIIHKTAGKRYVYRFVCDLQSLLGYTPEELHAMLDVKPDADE

RUNX1 [2] = biological target: RUNX1 (UniProt Q01196); test: RUNX1 binding intensity (PBM fluorescence), RUNX1 alone (arbitrary fluorescence units); higher = stronger binding; conditions: RUNX1 concentration 2 nM; ETS1 concentration 0 nM
Sequence of RUNX1 (Q01196 whole entry): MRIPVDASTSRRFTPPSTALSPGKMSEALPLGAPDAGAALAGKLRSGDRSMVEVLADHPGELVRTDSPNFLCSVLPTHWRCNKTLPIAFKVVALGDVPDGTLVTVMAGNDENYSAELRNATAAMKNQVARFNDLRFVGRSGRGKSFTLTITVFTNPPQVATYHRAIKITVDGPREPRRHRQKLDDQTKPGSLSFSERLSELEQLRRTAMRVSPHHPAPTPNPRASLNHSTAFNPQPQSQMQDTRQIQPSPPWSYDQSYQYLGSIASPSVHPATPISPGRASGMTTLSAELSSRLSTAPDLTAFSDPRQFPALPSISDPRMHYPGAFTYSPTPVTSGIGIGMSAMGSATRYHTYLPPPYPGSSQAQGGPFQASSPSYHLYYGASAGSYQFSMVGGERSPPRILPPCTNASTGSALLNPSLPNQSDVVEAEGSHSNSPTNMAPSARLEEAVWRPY
Experimental: (§1)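 Cooperative gcPBM on 36-bp genomic probes with neighbouring ETS1 and RUNX1 sites. Recombinant human RUNX1 (2 nM) was incubated alone or with ETS1 (25 nM) and detected with anti-RUNX1 antibody plus Alexa488 secondary. Values are medians over 4 replicate spots; the RUNX1+ETS1 data were normalised to the RUNX1-only data. The probes sit in constant array flanks that are not printed.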

ETS1 [3] = biological target: T1, ETS1; test: ETS1 binding intensity (PBM fluorescence) in presence of RUNX1, normalised to ETS1-only experiment (arbitrary fluorescence units); higher = stronger binding; conditions: ETS1 concentration 1 nM; RUNX1 concentration 25 nM
RUNX1 [4] = biological target: RUNX1 (UniProt Q01196); test: RUNX1 binding intensity (PBM fluorescence) in presence of ETS1, normalised to RUNX1-only experiment (arbitrary fluorescence units); higher = stronger binding; conditions: RUNX1 concentration 2 nM; ETS1 concentration 25 nM
Experimental: as §1
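Throughout, for RUNX1 binding intensity (PBM fluorescence) in presence of ETS1, normalised to RUNX1-only experiment: Full-length recombinant human ETS1 or RUNX1 bound to double-stranded 36-bp genomic probes on microarrays, detected by protein-specific primary antibody and Alexa488 secondary, spot fluorescence as median of four replicate spots.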
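Throughout, for RUNX1 binding intensity (PBM fluorescence), RUNX1 alone: Full-length recombinant human RUNX1 bound to double-stranded 36-bp genomic probes on a high-density microarray, scored as Alexa488 fluorescence per spot via anti-RUNX1 antibody, median of four replicate spots.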

| Sequence | ETS1 binding intensity (ETS1 [1]) | RUNX1 binding intensity (RUNX1 [2]) | ETS1 binding intensity (ETS1 [3]) | RUNX1 binding intensity (RUNX1 [4]) |
| --- | --- | --- | --- | --- |
| CCCTCATCTTCCTGCTTCAGGCAGCTGTGGTTTACC | 420 | 1070 | 1550 | 1660 |
| TTAGGCAGAGCTCATTTCCGCCCACATCAAAAGTAA | 1710 | 867 | 1990 | 1110 |
| AAATGTGGCCGGATGCTCTGTGGGCGGGCGGCAGCT | 2890 | 700 | 3770 | 1300 |
| TCCTCCGTTTCCGTAGTTCCGAGTTGCGGTTTCTCC | 487 | 12000 | 3790 | 15200 |
| TCTGGATTTCCTGTGGGGCTCTCCCACAAGCAGTAC | 518 | 721 | 506 | 1390 |
| CTGTTTCCGAGTAAAGTAGGGTGTGTGGGTCACATG | 456 | 872 | 395 | 929 |
| TCCTGTAGTTTCCGGCTGAAGTGGTAAGGTTTTTGA | 845 | 925 | 852 | 1750 |
| GCAGCCCAGCTTCCTGCAGACCAAAACCACAAGCAG | 542 | 1390 | 2540 | 4140 |
| TGTCAGCTGCGTTTCCGCGGTCGCGGGTGAGTGTGC | 418 | 752 | 588 | 1360 |
| GACACGTCTTTGGAAGGATGTGGTTGCCGTGGGTTT | 724 | 786 | 5580 | 880 |
| ACGGGGAAGAACGGAAGTGGTTTCCATGATGGTCTG | 6420 | 831 | 9080 | 4470 |
| GTAGCTCCTCCCACTTCCCGTGGTTTTCGGTTGAAC | 564 | 1240 | 916 | 2760 |
| TTAGATGTGCCTACATCCTGACCTCAAAAACCTCTG | 561 | 791 | 767 | 957 |
| GCAACAGCGATCCCCGGAAACCACAAGGCGAGATGT | 1660 | 1680 | 5080 | 2790 |
| CACTTCCTATCGCTACATAACAAATTACCACAGACT | 451 | 2490 | 642 | 6310 |
| ATGCTAGAAAGCAGGAAGCCACAGACACGCCCCAAC | 1180 | 857 | 1120 | 875 |
| TCCAGTGCCGCCGCCGGAAAACCGCAGCGGCGGCGG | 887 | 5970 | 4530 | 10200 |
| CACCAGGACGCAACAGGAAACCACAAAGGCCTGAGA | 2390 | 2660 | 6500 | 5270 |
| CCTTTACTTCCTTTTACTTCTAACCACAGAATTAAA | 444 | 7760 | 1810 | 14200 |
| CCTCACAGGGACTTCCTTCCCCGCGGTTCAGGAATC | 444 | 866 | 577 | 1100 |
| TCCCGGGGAGGAAGTGGCGAGAATGCGGGGGTGGGC | 1340 | 906 | 1440 | 1120 |
| AAAGAACTTCCTGAGGTGCTTGAGGTTAGGCTATGG | 487 | 727 | 498 | 1660 |
| GACTCCATTTCCCGTCGGCTCGCGGTGGGAGCGCCG | 417 | 981 | 453 | 1900 |

| Sequence | ETS1 binding intensity (ETS1 [1]) | RUNX1 binding intensity (RUNX1 [2]) | ETS1 binding intensity (ETS1 [3]) | RUNX1 binding intensity (RUNX1 [4]) |
| --- | --- | --- | --- | --- |
| TACAGCTGGAACGTCCTGTGGTTAACATTCTGCTCT | 423 | 1130 | 568 | 1970 |
| GAAATTTCCGCTTTCTTTCTGCAGCAGGAACCGCGG | 2670 | 849 | 2590 | 2550 |
| TGCAATCAGGAAGCCTGCCCCTCTAGAACCACAAAA | 540 | 882 | 1210 | 892 |
| AGAAGGCGCCGGAAGTGGTCCCGCAGAGGCGGGGTG | 8990 | 725 | 14100 | 2500 |
| CTCCGATTGAGAACAGGAAGCCACAGGCCAATACAA | 2660 | 831 | 3260 | 931 |
| CTCCCCCTTTTTTTCCTGTGGTTTCATTGCATGTTG | 454 | 6430 | 566 | 4190 |
| ACAGATACAGCCTCAGGAAGTGGTTTTGTATCTCTG | 3200 | 682 | 6160 | 1070 |
| CCGGGCTGCGGAAGGCGGGAACTCTGCGGTTCGCGG | 484 | 861 | 2650 | 1090 |
| AATCCCGGAAACGCGGATTCAGCGGAGCGCGGTGAC | 1280 | 735 | 1500 | 1260 |
| TCTTTGAGAAGCGGATGTGGTAAACTTGCCTCTGTT | 5970 | 801 | 36600 | 10000 |
| GGTCTCACCGCTCTTCCGCTTGCGGTTTCGGGGGCC | 780 | 2320 | 5370 | 4570 |
| AGCTAGACTACAGGAGGAAACCACAGCCTAAACCAG | 541 | 1250 | 1030 | 1410 |
| CTTCGACCCCGGAAGCGCTAACCACCCCGGGGGCCG | 4160 | 797 | 5880 | 1370 |
| GAAGCGATATTTCCTCCTGGGGTTGACCGCCCCGTG | 492 | 761 | 478 | 1090 |
| AACACCACTTCCTACTGTGAAACCACACTGTATTTG | 456 | 1200 | 588 | 2980 |
| CTGACACTTCCGGGAGCCTTGTAGCCACAGGAATCA | 2490 | 743 | 2590 | 1800 |
| TGGTGCCAAACATCCGCTAGCCACAGAAAAACCGAC | 778 | 826 | 1170 | 1640 |
| TGTCTCTGCCGCCGGAAACCGCGCCGTAGATCATGC | 5360 | 945 | 7800 | 1420 |
| ATACAGACACAGGAAGTTGTGGGGAGTGCAAAAGCC | 5090 | 798 | 5680 | 1530 |
| AACAGCACACAGGAAGTTACCGCTGAAGCAAAGGAG | 2750 | 813 | 4760 | 1250 |
| TTGGTTGTTGCCAGAGGATGTGGGTTGGCGGGGGAG | 1690 | 897 | 4480 | 933 |
| CGAGATCCTGGCCACGGATGCGGTGGCCGCGCCTCT | 414 | 795 | 660 | 975 |
| TGCAGCTTCCTGTCTGAGGCTTTGTGGTCCTTTCAT | 753 | 862 | 889 | 2480 |
